Structures can show the parent of a compound that is named as a salt. Unmarked numbers belong to inactive results.

The test relates to HepG2-TP53BP1-CLTA. Kind of test: phenotypically active (imaging signature differs from DMSO and reproducible) at any of 0.3-9 uM (binary (1 = active, 0 = inactive)); higher = active. The settings on record: treatment time: 24 h. The method in brief: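 Fifteen reporter lines derived from A549, HepG2 and WPMY1 cells by gene editing, carrying BFP for segmentation plus GFP and RFP/FusionRed markers, were exposed to 0.3, 1, 3 or 9 µM for 24 h in four wells each and imaged live. Live-cell features from each well were normalised to solvent control wells. A well set counted as deviating when ≥3 of 4 wells lay beyond the 95th percentile of control Euclidean distances, and as reproducible when the median replicate Pearson correlation exceeded the 95th percentile of non-replicates. Phenotypic activity was assigned only when both criteria were met.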
`N[C@@H]1C[C@H]1c1ccccc1` [Tranylcypromine hydrochloride]: the phenotypically active is 0.
For `C/C=C1\CN2CC[C@]34c5cc(OC)ccc5N5C(=O)C(O)OC[C@@H]([C@H]53)[C@H]1C[C@H]24` (stereo partly specified) [10-Methoxy-o-demethyltsilanine] the value was 0.
Take `Fc1ccccc1C1=NCC(=S)N(CC(F)(F)F)c2ccc(Cl)cc21` [quazepam]: the phenotypically active is 0.
Regarding `COc1c2c(cc3c1OCO3)CC[N+](C)=C2` [Cotarnine chloride], the phenotypically active was 0.
With `N[C@H]1C[C@@H]1c1ccccc1` [tranylcypromine] the figure was 0; with `O=c1ccc2ccc3occc3c2o1` [Angelicin], 0; with `C[C@]12COC(=O)C[C@@H]1CC[C@@H]1[C@@H]2CC[C@@]2(C)[C@H]1CC[C@]2(C)O` [oxandrolone], 0.
As to `CC(C)C[C@H](CN)CC(=O)O` [pregabalin], the phenotypically active is 0.
With `NC(=S)N/N=C/c1coc2ccccc2c1=O` the figure was 0.
In the case of `O[C@H]1[C@H](O)[C@@H](O)CN2CC[C@H](O)[C@H]12` [Castanospermine], the phenotypically active was 0.
In the case of `Cc1ccc(-c2nc3ccc(C)cn3c2CC(=O)N(C)C)cc1` [zolpidem], the phenotypically active was 0.
For `CN1C(CC(O)c2ccccc2)CCCC1CC(O)c1ccccc1` (stereo unspecified) [Lobelanidine hydrochloride] the value was 0.
With `CNC(=O)Oc1ccc2c(c1)[C@]1(C)CCN(C)O[C@@H]1N2C` [Geneserine] the figure was 0.
For `COc1ccc(C(=O)OC2C[C@H]3CC[C@H](C2)N3C)cc1OC` (stereo partly specified) [Convolamine hydrochloride] the value was 0; for `CC(C)[N+](C)(CCC(C(N)=O)(c1ccccc1)c1ccccc1)C(C)C` [isopropamide-iodide], 0.
`CC(C)N(CCC(C(N)=O)(c1ccccc1)c1ccccn1)C(C)C` (stereo unspecified) [disopyramide]: the phenotypically active is 0.
For `O=C1C[C@@H]2OCC=C3C[N+]4([O-])CC[C@]56c7ccccc7N1[C@H]5[C@H]2[C@H]3C[C@@H]64` (stereo partly specified) [Genostrychnine base] the value was 0; for `C[C@@H]1CN([C@H]2CC[C@](C#N)(c3ccc(F)cc3)CC2)CC[C@]1(C(=O)O)c1ccccc1` [levocabastine], 0; for `Cc1ccc(C[N+](C)(C)C)o1` [5-Methylfurmethiodide], 0.
With `COc1cc2c3cc1Oc1cc(ccc1O)C[C@@H]1c4c(cc(OC)c(O)c4Oc4cccc(c4)C[C@@H]3N(C)CC2)CC[N+]1(C)C` [Tubocurarine chloride pentahydrate (+)], the phenotypically active was 0.
With `CCCC(C)C1(CC)C(=O)N=C(S)NC1=O` (stereo unspecified) [thiopental] the figure was 0; with `C=C1[C@H]2C[C@@]3([C@@H]1O)[C@@H](C[C@@H]2O)[C@]12[C@@H]4C[C@H]3[C@H]1N(CC)C[C@]4(C)CC[C@@H]2O` [Napelline], 0; with `CO[C@H](C)[C@](O)(C(=O)OCC1=CCN2CC[C@H](O)[C@@H]12)C(C)C` [Heliotrine], 0.
With `C/C=C1\C[C@@H](C)[C@](O)(CO)C(=O)OCC2=CCN3CC[C@@H](OC1=O)[C@@H]23` [Retrorsine] the figure was 0; with `CN(C)NC(=O)CCC(=O)O` [Daminozide], 0; with `CN1[C@@H]2CC(=O)C[C@H]1[C@H](O)C2` [6-Hydroxytropinone], 0.
For `COc1ccc2c3c1O[C@H]1C(=O)CC[C@H]4[C@@H](C2)N(C)CC[C@]314` [hydrocodone] the value was 0.
Turning to `CCN(C(C)=O)c1cccc(-c2ccnc3c(C#N)cnn23)c1` [zaleplon], the phenotypically active was 0.
For `C[N+]1([O-])[C@@H]2C[C@@H](OC(=O)[C@H](CO)c3ccccc3)C[C@H]1[C@@H]1O[C@@H]12` (stereo partly specified) [Genoscopolamine HBr] the value was 0.
For `NCC1(CC(=O)O)CCCCC1` [gabapentin], the phenotypically active was 0.
For `CN1CCc2cc3c(cc2[C@H]1[C@@H]1OC(=O)c2c1ccc1c2OCO1)OCO3` [bicuculine] the value was 0; for `c1cncc(C2CC3CCN2CC3)c1` (stereo unspecified) [RJR 2429 dihydrochloride], 0.
For `CC1=CC(=O)C2=C(C)C[C@H](O)[C@@H]3[C@H](OC(=O)[C@H]3C)[C@@H]12` [Austricine hydrate], the phenotypically active is 0.
In the case of `C=C(C)[C@H]1CN[C@H](C(=O)O)[C@H]1CC(=O)O` [Kainic acid], the phenotypically active was 0.
For `C[C@H]1CCC2(NC1)O[C@H]1C[C@H]3[C@@H]4CC[C@H]5C[C@@H](O[C@@H]6O[C@H](CO)[C@H](O[C@@H]7O[C@H](CO)[C@@H](O)[C@H](O[C@@H]8OC[C@@H](O)[C@H](O)[C@H]8O)[C@H]7O[C@@H]7O[C@H](CO)[C@@H](O)[C@H](O)[C@H]7O)[C@H](O)[C@H]6O)CC[C@]5(C)[C@H]4CC[C@]3(C)[C@H]1[C@@H]2C` (stereo partly specified) [Tomatine] the value was 0.
As to `CN1[C@@H]2C[C@@H](OC(=O)[C@H](CO)c3ccccc3)C[C@H]1[C@@H]1O[C@@H]12` [Scopolamine hydrobromide], the phenotypically active is 0.

Source of the values: the supplement of paper PMC7411054.
